Test results taken from PubChem BioAssay (EPA / NIEHS).
Several values for one entry are separate records, joined by “and”; a condition that tells them apart may be missing. Equal values may be shown once. The source holds several records for some structures; these can differ, active in one and inactive in another. Activity calls are given as the source filed them. The calls were made as follows: active = hit-call score of the fitted dose curve at least 0.9, where 1 is the maximum; inactive = score below 0.9.

assay: ATG_Oct_MLP_CIS: Attagene CIS-FACTORIAL HepG2 Assay for human Octamer-Binding Transcription Factor (Oct) (AID 2282993); details: HepG2 Attagene cis-factorial Oct reporter, mRNA; actives raise or lower the signal
Description: ATG_CIS is a cell-based, multiplexed-readout assay that uses HepG2, a human liver cell line, with measurements taken at 24 hours after chemical dosing in a 24-well plate.ATG_Oct_MLP_CIS is one of 52 assay component(s) measured or calculated from the ATG_CIS assay. It is designed to make measurements of mRNA induction, a form of inducible reporter, as detected with fluorescence intensity signals by Reverse transcription polymerase chain reaction (RT-PCR) and Capillary electrophoresis technology.Data from the assay component ATG_Oct_MLP_CIS was analyzed into 1 assay endpoint. This assay endpoint, ATG_Oct_MLP_CIS, was analyzed with bidirectional fitting relative to DMSO as the negative control and baseline of activity. Using a type of inducible reporter, measures of mRNA for gain or loss-of-signal activity can be used to understand the reporter gene at the transcription factor-level as they relate to the gene POU2F1. Furthermore, this assay endpoint can be referred to as a primary readout, because this assay has produced multiple assay endpoints where this one serves a reporter gene function. To generalize the intended target to other relatable targets, this assay endpoint is annotated to the dna binding intended target family, where the subfamily is POU domain protein.
Human liver HepG2 cells are transiently transfected with multiple reporter transcription units (MRTUs) in 6-well plates using FuGene 6 reagent (Roche; 3 ml FuGene/1 mg DNA). The MRTU constructs are regulated by a cis-regulating element (promoter). […] A major difference between the CIS and TRANS system is that in CIS activities of endogenous TFs are measured, whereas the TRANS assay evaluates changes in activities of exogenous, chimeric NR-Gal4 proteins. […] At the end of 24 hour incubation, total RNA was isolated using TriZol reagent (Invitrogen). The isolated RNA is then reverse-transcribed using oligo(dT) primer and Mo-MLV reverse transcriptase (Invitrogen) with DNAse I (Ambion) treatment for 30 min. The one-tenth of the produced cDNA was amplified by PCR using Taq DNA polymerase (Invitrogen) and two reporter sequence-specific primers. The PCR products were fluorescently labeled by primer extension with 6-arboxyfluorescein (6-FAM) 5'-labeled reporter sequence-specific primer (2 min at 95 C, 20 s at 68 C and 10 min at 72 C) and these products were digested with 5U of HpaI (New England Biolabs) for 2h at 37 C. The fragments were purified using Qiaquick PCR columns (Qiagen), analyzed on an ABI 3130xL genetic analyzer (Applied Biosystems) with peak positions identified by using a set of X-rhodamine (ROX)-labeled MapMarker1000 molecular weight standards (BioVentures). The raw capillary electrophoresis data was processed using Attagraph software (Attagene).

SMILES | outcome | AC50
O=C(N[C@H]1CN2CCC1CC2)c1cc2ccoc2cn1 | inactive | 
CCOCCOC(C)=O | inactive | 
CC(C)(c1ccccc1)c1ccc(O)cc1 | inactive | 54.7 µM (active) and 33.4 µM (active)
O=C(O)C(F)(F)C(F)(F)C(F)(F)C(F)(F)C(F)(F)F | inactive | 
CC(C)(O)C(=O)Nc1ccc([N+](=O)[O-])c(C(F)(F)F)c1 | inactive | 38.9 µM (active)
Oc1c(Cl)c(Cl)c(Cl)c(Cl)c1Cl |  | 31.1 µM (active) and 11.4 µM (active) and 73.1 µM (active)
ClC(Cl)=C(c1ccc(Cl)cc1)c1ccc(Cl)cc1 | inactive | 145 µM (active) and 152 µM (active) and 154 µM (active)
ClC1=C(Cl)[C@]2(Cl)[C@@H]3[C@H]4C[C@H]([C@@H]5O[C@H]45)[C@@H]3[C@@]1(Cl)C2(Cl)Cl | inactive | 
Cc1cccc([N+](=O)[O-])c1 | inactive | 
Cc1cc(O)ccc1Cl | inactive | 
Oc1ccc(C(c2ccc(O)cc2)(C(F)(F)F)C(F)(F)F)cc1 | inactive | 16.3 µM (active) and 16.7 µM (active) and 18.1 µM (active)
CCOC(=O)C(O)(c1ccc(Cl)cc1)c1ccc(Cl)cc1 | inactive | 
O=C(O)C(F)(F)C(F)(F)C(F)(F)C(F)(F)C(F)(F)C(F)(F)C(F)(F)C(F)(F)F | inactive | 50 µM (active)
N#Cc1ccc(N(CC(N)=O)CC(F)(F)F)cc1C(F)(F)F | inactive | 
CCCCCCCCCc1ccc(O)cc1 | inactive | 
Nc1ccc(-c2ccc(N)cc2)cc1 | inactive | 
CCCCCCOC(=O)c1ccccc1C(=O)OCCCCCC | inactive | 

SMILES | outcome | AC50
CCOP(=S)(OCC)SCSC(C)(C)C | inactive | 
CC(C)C(=O)OCC(C)(C)C(OC(=O)C(C)C)C(C)C (stereo unspecified) | inactive | 
Clc1ccc(C(c2ccccc2Cl)C(Cl)(Cl)Cl)cc1 (stereo unspecified) | inactive | 70.5 µM (active) and 104 µM (active) and 42.3 µM (active)
CC(c1ccc(O)cc1)(c1ccc(O)cc1)c1ccc(O)cc1 |  | 11.1 µM (active)
Clc1ccc(C(Cl)(Cl)Cl)cc1 | inactive | 
NS(=O)(=O)C(F)(F)C(F)(F)C(F)(F)C(F)(F)C(F)(F)C(F)(F)C(F)(F)C(F)(F)F | inactive | 50 µM (active)
Cc1ccc(O)c(C)c1 | inactive | 
CCNc1nc(NC(C)C)nc(SC)n1 | inactive | 
CCC(C)(CC)c1cc(NC(=O)c2c(OC)cccc2OC)on1 |  | 1.64 µM (active)
COS(=O)(=O)OC | inactive | 
COc1ccc(O)c(C(C)(C)C)c1 |  | 143 µM (active)
Cc1ccccc1O | inactive | 
Cc1ccccc1[N+](=O)[O-] | inactive | 
Clc1ccc(Cl)cc1 | inactive | 
CCCN(CCC)N=O | inactive | 
CCC(C)(c1ccc(O)cc1)c1ccc(O)cc1 | inactive | 53 µM (active) and 45.7 µM (active) and 9.52 µM (active)
